Results with a measured potency or affinity are listed apart. Active and inactive are the calls of the source. The rule behind the calls is not given here.
assay: HIV-1 Env-mediated cell fusion inhibitors, dose response, CCR5-tropic Env (AID 2279); conditions: CCR5-tropic HIV-1 Env, reporter read-out; series mostly up to 50 µM; inhibition: at the top concentration

inhibition, inactive:
Cc1ccc(-n2cccc2/C=C2/C(=N)N3C(=NC2=O)SN=C3S(C)(=O)=O)cc1Cl 0.44%
O=C(O)C1Nc2c(cccc2C(F)(F)F)C2C=CCC12 (stereo not given) 9.45%
Cc1ccccc1C(=O)Nc1cccc(C(=O)N/N=C/c2cc(Cl)cc([N+](=O)[O-])c2O)c1 39.4%
O=C(Nc1cccc(C(F)(F)F)c1)c1cccc(NS(=O)(=O)c2ccc(O)c(C(=O)O)c2)c1 -10.3%
COc1cc(/C=C2\C(=N)N3N=C(S(C)(=O)=O)SC3=NC2=O)ccc1OC(=O)c1cccs1 -6.46%
CCS(=O)(=O)C1=NN2C(=N)/C(=C\c3ccc(OS(=O)(=O)c4ccccc4)c(OC)c3)C(=O)N=C2S1 30.1%
COc1cc(/C=C2/C(=N)N3C(=NC2=O)SN=C3S(C)(=O)=O)ccc1OS(=O)(=O)c1ccccc1 25.4%
Cc1cc(C)c2nc(N3C(=O)C(O)=C(C(=O)c4ccco4)C3c3ccco3)sc2c1 (stereo not given) 22.3%
N#Cc1c(-c2ccccc2)nc(SCc2ccc(Cl)cc2)[nH]c1=O 7.41%
O=C(NCc1ccccc1)c1ccc2c(=O)[nH]c3c(C(=O)NCC4CCCO4)sc(=S)n3c2c1 (stereo not given) 14.7%
CCOc1cc(/C=C2\SC(=S)N(C(C(=O)O)c3ccccc3)C2=O)ccc1O (stereo not given) -11.8%
Cc1cc(/C=C2\C(=N)N3N=C(S(C)(=O)=O)SC3=NC2=O)c(C)n1Cc1ccccc1 14%
Cc1ccc(NC(=O)COc2cccc(/C=C3\SC(=S)N(CCC(=O)O)C3=O)c2)cc1Cl 14.1%
COc1cc(/C=C2\C(=N)N3N=C(S(C)(=O)=O)SC3=NC2=O)cc(OC)c1OCCOc1cccc(C)c1 7.88%
Cc1ccc(Cl)cc1N1CCN(C(=O)Cc2c(C(=O)O)[nH]c3ccc(Cl)cc23)CC1 -12.9%
O=C(O)c1cccc(N/N=C/c2cc(Br)cc(Br)c2O)c1 11.8% [at 25 µM]
COc1cc(/C=C2\SC(=Nc3ccccc3)N(CCc3c[nH]c4ccccc34)C2=O)ccc1OC(C)C(=O)O (stereo not given) 36.7%
COc1cccc(NS(=O)(=O)c2ccc3c(c2)C2C=CCC2C(c2ccc(C(=O)O)cc2)N3)c1 (stereo not given) 11.7%
CCOc1ccc2nc(NC(=O)CSc3nc(-c4ccccc4)c(C#N)c(=O)[nH]3)sc2c1 9.5%
Cc1ccccc1N=C1NC(=O)/C(=C/c2cccn2-c2cccc(C(=O)O)c2)S1 -7.38%
CCc1ccc(N=C2NC(=O)/C(=C/c3cc(Br)c(OCC(=O)O)c(OC)c3)S2)cc1 -9.37%
O=C(N/N=C/c1cc(Cl)cc([N+](=O)[O-])c1O)c1ccccc1NS(=O)(=O)c1cccs1 -28%
Cc1ccccc1N/N=C/c1sc(=O)n(Cc2cccc(C(=O)O)c2)c1Cl 37.8%
COc1cc(Cl)cc(C(c2c(C(=O)O)[nH]c3ccccc23)c2c(C(=O)O)[nH]c3ccccc23)c1O 0.79%
COc1ccc(/C=N/NC(=O)c2[nH]c3ccc(Br)cc3c2-c2ccccc2)c(C(=O)O)c1OC 4.8%
O=C(NN1C(=O)/C(=C/c2ccc(O)cc2)SC1=S)c1ccccc1O 21%
O=C(O)CN1C(=O)/C(=C\c2cc(Br)ccc2OCc2ccccc2F)SC1=S -3.94%
Oc1c(Br)cc(Br)c(/C=N/n2c(-c3ccccc3)n[nH]c2=S)c1Br 21.4%
O=C(CCN1C(=O)/C(=C/c2cccs2)SC1=S)Nc1ccc(C(=O)O)c(O)c1 5.85%
O=C(O)c1[nH]c2ccccc2c1C(c1cc(Cl)cc([N+](=O)[O-])c1O)c1c(C(=O)O)[nH]c2ccccc12 -29.6%
Cc1ccc(S(=O)(=O)Oc2ccc(/C=C3\C(=N)N4N=C(S(C)(=O)=O)SC4=NC3=O)cc2)cc1 -3.81%
Cc1ccc2nc(N3C(=O)C(O)=C(C(=O)c4ccco4)C3c3cccc(O)c3)sc2c1 (stereo not given) -0.55%
Cc1ccc(S(=O)(=O)/N=C2/NC(=O)/C(=C/c3cc([N+](=O)[O-])ccc3O)S2)cc1 -12.6%
CCOC(=O)c1sc2nc3c(SCCC(=O)O)cc(C(=O)c4cc(OC)ccc4O)cn3c(=O)c2c1C 26.2%
O=C(NC(=S)Nc1ccccc1C(=O)O)c1ccc(-c2ccc(Br)cc2)o1 31.8%

Reference: PubChem BioAssay AID2279 (Southern Research Specialized Biocontainment Screening …, 2010)
